This is a sample that favours compounds with a hit; in the whole collection about 2.8% have one here.
PP5 inh: PP5 phosphatase inhibitors, primary screen, biochemical, fluorescence. purified PP5c, OMFP substrate fluorescence. inhibition, % at 6.7 µM. 320,000 tested, 0.18% active;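 active = inhibition above the campaign's mean inhibition across all tested compounds plus 3 SD, cut at about 9.5% in these data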;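 also: 0% = DMSO only and 100% = 100 µM cantharidin control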
NR1D1 modulator: modulators of Rev-erb alpha DNA binding, primary screen, biochemical, FITC-DNA, fluorescence polarization, uHTS. Rev-erbα–FITC-DNA binding, 90 min. 370,000 tested, 0.79% active. Nuclear receptor subfamily 1 group D member 1 (Homo sapiens), P20393. AID 1259318, 2017. activity, % at 10 µM;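 active = activity above about 14%, limit read from the data; passing the limit was not always enough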;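 also: 0% = DMSO wells with 35 nM protein and 100% = DMSO wells with 750 nM protein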
proKLK7 act: proKLK7 zymogen activators, primary screen, biochemical, fluorescence intensity | Kallikrein-7 (Homo sapiens), P49862 | 370,000 tested, 0.9% active | AID 652039, 2013 | activation, % at 7 µM | purified proKLK7, EDANS-DABCYL substrate fluorescence; 100% is mature enzyme control, 0% vehicle;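 active = activation above the mean of all tested compounds plus 3 SD, computed per campaign excluding outliers beyond control limits, cut at about 13% in these data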
Target sequence (P49862 whole entry, looked up): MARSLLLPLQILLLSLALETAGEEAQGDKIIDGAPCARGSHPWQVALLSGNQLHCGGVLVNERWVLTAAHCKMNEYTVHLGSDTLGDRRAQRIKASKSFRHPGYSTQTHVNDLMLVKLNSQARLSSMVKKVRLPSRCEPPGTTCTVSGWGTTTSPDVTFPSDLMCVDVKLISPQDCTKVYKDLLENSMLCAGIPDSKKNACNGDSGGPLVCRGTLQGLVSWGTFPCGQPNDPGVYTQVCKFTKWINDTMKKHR
PP1 counter: PP1-alpha phosphatase inhibitors, primary screen, counter-screen for PP5 inhibitor project, biochemical, fluorescence, OMFP substrate, single point; Serine/threonine-protein phosphatase PP1-alpha catalytic subunit (Homo sapiens), P62136; inhibition, % at 6.7 µM; purified PP1alpha; 320,000 tested, 0.9% active; AID 2235, 2010;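 active = inhibition above the mean inhibition of all tested compounds plus 3 SD, computed separately for each screening campaign, cut at about 15% in these data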
Target sequence (P62136 whole entry, looked up): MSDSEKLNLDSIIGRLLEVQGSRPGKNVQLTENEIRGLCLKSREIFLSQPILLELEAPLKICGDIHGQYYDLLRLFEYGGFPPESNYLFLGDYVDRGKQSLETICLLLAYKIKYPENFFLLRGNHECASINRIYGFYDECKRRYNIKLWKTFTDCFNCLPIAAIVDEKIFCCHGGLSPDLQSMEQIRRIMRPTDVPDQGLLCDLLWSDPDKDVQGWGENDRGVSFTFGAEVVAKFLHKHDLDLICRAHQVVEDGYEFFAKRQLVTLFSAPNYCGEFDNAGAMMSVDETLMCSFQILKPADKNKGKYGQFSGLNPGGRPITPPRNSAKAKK
PG9 binder: binders of HIV-1 gp120 antibody PG9, primary screen, biochemical, TR-FRET; HIV-1 gp120 / PG9 antibody interaction; TR-FRET gp120-PG9 antibody binding; inhibition, % at 6.7 µM; 360,000 tested, 0.43% active; AID 624416, 2012; in the data active = inhibition above about 8.5%
JMJD2C inh: inhibitors of GASC-1 histone demethylase, primary screen, biochemical, fluorescence, DELFIA europium | GST-JMJD2C(1-420) H3K9me3 demethylation | Lysine-specific demethylase 4C (Homo sapiens), Q9H3R0 | inhibition, % at 2.35 µM | 330,000 tested, 0.069% active;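 active = more than half of a compound's replicate wells show inhibition beyond 50%, single wells judged on their own value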;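 also: signal counts dimethyl H3K9 product captured on neutravidin plate; 0% = median of DMSO wells and 100% = 0.3 times that DMSO median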
proKLK7 act conf: proKLK7 zymogen activators, confirmation, biochemical, fluorescence intensity, triplicate; shares compounds with proKLK7 act; purified proKLK7, EDANS-DABCYL substrate fluorescence; scaled: vehicle 0, mature enzyme 100; activation, % at 7 µM; 3,200 tested, 68% active;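 active = activation, as change over the incubation, above the mean of all tested compounds plus 3 SD, cut at about 13% in these data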
EDANS-DABCYL int: EDANS-DABCYL substrate optical interference, artefact control for kallikrein-7 zymogen activator project, biochemical, fluorescence intensity, high throughput. 3,200 tested, 80% active. shares compounds with proKLK7 act. no enzyme, 4 h; solvent 0%, active enzyme control 100%. activation, % at 7 µM;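 active = activation above the all-compound mean plus 3 SD, ignoring values outside control-based bounds, cut at about 4.8% in these data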;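 also: value is the 4 h activation minus the activation read at time zero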
K7 EDANS ctr: EDANS fluorescence interference in dose response, no enzyme; shares compounds with proKLK7 act; EDANS-DABCYL peptide fluorescence interference; EC50, µM; 250 tested, 20% active; AID 720493;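 active = compounds that raise the fluorescence signal in this interference counterscreen, with EC50 at or below 10 µM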;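 also: intact quenched peptide substrate alone read at 355 nm excitation and 520 nm emission; signal is fluorescence gain from T0 to T4 after four hours at room temperature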
* = called active by the depositor; ? = inconclusive; / = not tested or not shown.

SMILES	PP5 inh	NR1D1 modulator	proKLK7 act	PP1 counter	PG9 binder	JMJD2C inh	proKLK7 act conf	EDANS-DABCYL int	others
CS(=O)(=O)Nc1ccc(-c2cncc3nccn23)cc1	/	-1	16*	/	-2	/	3	4.5*
CN(C(=O)C1CCCO1)c1nnc(-c2cnccn2)s1 (centres undefined)	1	-6	54*	0	0	3	39*	81*
CCC[C@H](/C=C/C(=O)OC(C)(C)C)Sc1ccc(N)cc1	/	3	0	/	/	/	/	/
CCC(C)[C@H](NC(=O)[C@H](CC(C)C)NC(=O)OC(C)(C)C)C(=O)N[C@@H](Cc1ccccc1)C(=O)OC (some centres undefined)	/	0	0	/	/	/	/	/
COC(=O)c1cc2c(c3c4cc(F)ccc4n(S(=O)(=O)c4ccccc4)c13)C(=O)N(Cc1ccco1)C2	/	5	-1	/	-1	/	/	/
Cc1oc2cc3oc(=O)c(CCC(=O)NCCCC(=O)O)c(C)c3cc2c1C	3	3	14*	0	-1	-3	24*	22*
CCSc1nnc(NC(=O)C2Cc3ccccc3CN2S(=O)(=O)CC)s1 (centres undefined)	1	-1	0	5	-2	-4	/	/
COc1ccc(-n2c(O)c(/C=N/NS(=O)(=O)c3ccc(C)cc3)c3ccccc3c2=O)cc1OC	1	0	48*	1	-3	7	0	0
NC1[C@H]2CN(c3nc4c(cc3F)c(=O)c(C(=O)O)cn4-c3ccc(F)cc3F)C[C@@H]12 (some centres undefined)	/	-11	/	/	/	/	/	/
COC(=O)C1=C(C)N(C)C(=NCc2ccc(C(F)(F)F)cc2)NC1c1cccc(Cl)c1 (centres undefined)	/	-2	0	/	0	/	/	/
CCOC(=O)/C(C#N)=C/Nc1cc(OC)ccc1OC	1	1	-1	-2	0	-7	/	/
COc1cc(OC)cc(C(=O)Nc2cc(-c3cn4cccnc4n3)ccc2C)c1	0	2	14*	0	-1	-1	-92	-83
COC(=O)[C@]12C[C@H](CC(=O)N3CCCC3)C(=O)N(Cc3ccco3)C1=C[C@H](C(C)(C)C)O[C@@H]2C	/	-8	1	/	/	/	/	/
Cc1ccc(S(=O)(=O)ON2C(=O)c3cccc4cccc(c34)C2=O)cc1	2	16	19*	-1	2	1	-32	39*
CCc1cc(=O)oc2c3c(cc(OCC(=O)NCCCC(=O)O)c12)OC(C)(C)CC3	3	-7	29*	1	0	4	65*	65*
CC[C@H](C)/C=C(C)/C=C/C1=CC2=CC(=O)[C@]3(C)OC(=O)[C@@H](C(C)=O)[C@@H]3C2=CO1	3	-4	19*	-2	1	?	11	8.1*
Cc1csc2nc3cc(C(N)=O)ccc3c(=O)n12	1	-5	22*	0	0	3	63*	77*
O=C(NCc1cccnc1)c1cccn2c(=O)c3sccc3nc12	2	-9	19*	-2	1	-6	67*	74*
NC(=O)CC(NC(=O)Cc1cccc2ccccc12)c1ccc(NCC2CC2)c([N+](=O)[O-])c1 (centres undefined)	0	2	0	-1	0	-7	/	/
C=CCN(CC#CC(=C)C)CC1CC1	/	7	0	/	/	/	/	/
COc1cc(NC(=O)c2ccccc2)c(C)cc1NC(=O)CSc1nnc(-c2cnccn2)n1-c1ccc(C)cc1	/	-5	0	/	/	/	/	/
COc1ccc(C(=O)N(C)[C@H]2C[C@H]3c4[nH]c5ccccc5c4CCN3C(=O)[C@H]2CO)cc1	/	-2	44*	/	-2	/	51*	57*
COc1cc(Br)c(/C=C/c2ccc3cccc(O)c3n2)cc1OC	1	1	1	4	-1	3	/	/
COC(=O)c1cc2c(c3c4cc(F)ccc4n(S(=O)(=O)c4cccc(C)c4)c13)C(=O)N(Cc1ccccc1OC)C2	/	6	-1	/	-1	/	/	/
CCOc1ccccc1NC(=O)c1cc2c(C)nn(-c3ccccc3)c2s1	/	-2	-6	/	/	/	/	/
SMILES	PP5 inh	NR1D1 modulator	proKLK7 act	PP1 counter	PG9 binder	JMJD2C inh	proKLK7 act conf	EDANS-DABCYL int	others
N#Cc1c(-c2ccco2)cc(C2CC2)nc1N	-2	-4	-5	2	-3	-35	/	/
Cc1ccc(C2C=C(c3ccc4c(c3)OCO4)Nc3ncnn32)cc1 (centres undefined)	1	-1	15*	-3	0	20	-15	9.2*
N#CC1C(=O)Nc2cccnc21 (centres undefined)	/	-9	37*	/	-3	/	34*	33*
OC[C@@H](O)[C@H](O)[C@@H](O)[C@H](O)CO	/	-4	/	/	/	/	/	/
O=C(CSc1nnc(-c2cccnc2)n1-c1ccc(Cl)cc1)c1ccc2ccccc2c1	/	-5	0	/	/	/	/	/
O=C(Cn1c(NCCO)nc2ccccc21)NCCc1ccccc1	3	12	0	2	0	4	/	/
N=c1c(C(=O)NCC2CCCO2)cc2c(=O)n3ccccc3nc2n1C1CCCC1 (centres undefined)	2	-5	106*	-2	0	27	42*	30*	K7 EDANS ctr=>69
C=CS(=O)(=O)c1c2cc(OC)ccc2nc2ccc(OC)cc12	/	-1	22*	/	-11	/	-36	-29
CN=C(NC)NCc1ccccc1	/	6	/	/	/	/	/	/
O=Cc1c(Cl)nc2ccccn2c1=O	-1	4	42*	-3	1	-40	22*	20*
COc1ccc(N2CCN(CCCNC(=O)Cn3c(=O)c4cccn4c4cccnc43)CC2)c(OC)c1	/	-2	/	/	/	/	/	/
CC1CCC2(CC1)CCC2NCc1ccc(Cl)c(Cl)c1 (centres undefined)	/	-5	/	/	/	/	/	/
COc1ccc(C2Nc3ccccc3C(=O)N2NS(=O)(=O)c2ccc(C)cc2)cc1 (centres undefined)	0	0	16*	0	-2	-35	4	5.6*
CN1CC=C2C(C#N)=C(N)C(C#N)(C#N)C(c3ccsc3)C2C1 (centres undefined)	-1	-3	15*	0	-2	-4	57*	55*
CNC(=O)c1ccc(-c2ccc(F)cc2)s1	1	3	1	-2	-3	17	/	/
CCC(SC1=N/C(=C/c2ccccc2OC)C(=O)N1c1ccccc1)C(=O)Nc1cc(C)on1 (centres undefined)	2	1	39*	3	0	-23	-9	-6

Screens as filed in PubChem BioAssay.
